# Laboratory results published in the supplement of paper PMC12636033.
# ± gives the standard deviation of the averaged measurements. Whole data set: some 33,000 sequences, median “E-score (rank enrichment, -0.5 to 0.5)” near -0.0028, cut for the highest 2% near 0.23. The sample as a whole holds a higher share of the highest values than the screen did.
# Tested on: 2Sb-muMax20 (muMax20 with two 1,3-bis(methyl)benzene Cys staples, A13C/A17C and Q88C/A92C, C-terminal Lys)
# Assay: PBM 8-mer E-score (E-score (rank enrichment, -0.5 to 0.5)); higher = stronger preferential binding
# Experimental: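 Protein binding microarray (universal PBM chip covering all 10-mers in fixed probe flanks) with chemically synthesized human Max(13-93) bHLH-LZ analogs (not full-length Max) bearing noncanonical residues (hArg, Tha, Aib, Nle at 65) and aromatic Cys staples. Read-out per 8-mer (and its reverse complement): E-score (rank-based enrichment, -0.5 to 0.5) and Z-score of median probe intensity.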
row,Sequence,PBM 8-mer E-score
1,ATTTAAAC,0.167 ± 0.021
2,ACATAATC,0.142 ± 0.023
3,GCCGCCAC,-0.229 ± 0.042
4,TAGCCCAA,0.0876 ± 0.027
5,AATCTAGA,-0.047 ± 0.028
6,ACATATCA,0.2689 ± 0.00057
7,AGTATAAT,0.24 ± 0.091
8,CAATATTA,0.106 ± 0.017
9,ATATAGCC,0.234 ± 0.01
10,CGCCGGAG,-0.226 ± 0.023
11,CTGACGCC,-0.0915 ± 0.025
12,CACGTCCC,-0.161 ± 0.028
13,CCGTGTTA,0.0249 ± 0.014
14,ACACATGA,-0.0128 ± 0.068
15,ATTGTCTA,0.277 ± 0.0069
16,GAAGCGAC,-0.0841 ± 0.007
17,ACTCTTTG,0.0269 ± 0.0091
18,GCGCGCGA,0.0594 ± 0.082
19,TGCATTAA,0.267 ± 0.01
20,GAACTAGA,0.067 ± 0.017
21,CCTACGCG,0.0631 ± 0.019
22,CGCGCACG,0.0273 ± 0.007
23,CGTTGCTC,-0.0317 ± 0.009

row,Sequence,PBM 8-mer E-score
1,CAAGAAGA,0.0996 ± 0.012
2,ATTAGTTG,0.205 ± 0.022
3,GTTGGGGA,0.166 ± 0.092
4,CGGTAGCA,0.0259 ± 0.0084
5,GCATGATA,0.214 ± 0.029
6,GGAAACAA,0.133 ± 0.078
7,ATTCCGCC,0.107 ± 0.039
8,AACCATTG,-0.163 ± 0.044
9,GACCCCTC,0.0964 ± 0.036
10,TGGGGGAA,0.0145 ± 0.015
11,ACGTGGCA,0.114 ± 0.049
12,ATGCCGAC,-0.112 ± 0.0097
13,TCACCCAA,0.154 ± 0.032
14,CCCCCCAG,-0.319 ± 0.18
15,AATGAACA,0.129 ± 0.016
16,ACGTGGCT,0.291 ± 0.048
17,GGATATTA,0.128 ± 0.11
18,ACGCGCGT,0.3355 ± 0.0029
19,CAGCAGGC,-0.139 ± 0.04
20,CACACCAC,0.0993 ± 0.072
21,CCGTTTAA,-0.0517 ± 0.035
22,AATATGTG,0.139 ± 0.033
23,ATGCATTC,0.248 ± 0.054

row,Sequence,PBM 8-mer E-score
1,ACCCACCG,0.0752 ± 0.014
2,ATCATGAT,0.267 ± 0.045
3,AATGCATC,0.174 ± 0.028
4,AACATTAA,0.0201 ± 0.011
5,TATCTTGA,0.163 ± 0.012
6,CGCCCCAG,0.0881 ± 0.046
7,AGAAATTC,0.0899 ± 0.038
8,CACCCCTA,0.228 ± 0.018
9,AAAATCCA,0.232 ± 0.0091
10,CCCGGCCG,-0.233 ± 0.084
11,CCAACACC,-0.11 ± 0.046
12,AAACTTCA,0.0459 ± 0.067
13,AATATCCG,-0.0514 ± 0.051
14,TCATACAA,0.235 ± 0.035
15,CCTCGACG,-0.141 ± 0.026
16,CCACGTGA,0.377 ± 0.034
17,CACGCGGA,0.28 ± 0.036
18,CACACTAG,0.0294 ± 0.013
19,ATACAAAC,0.182 ± 0.056
20,AACCGTAT,-0.0505 ± 0.036
21,ATGCGAGC,0.00876 ± 0.045
22,CAGATGGG,-0.06 ± 0.043
23,ACACAACG,0.0437 ± 0.0021

row,Sequence,PBM 8-mer E-score
1,CATTGCTA,0.102 ± 0.021
2,CACACCTG,-0.176 ± 0.087
3,GACCCCAA,0.129 ± 0.058
4,AACATACT,0.1 ± 0.032
5,AGTTATCC,0.119 ± 0.035
6,CACCCCCA,-0.148 ± 0.025
7,AGACGTAA,0.0336 ± 0.059
8,ACCCGCCG,0.0869 ± 0.081
9,AACAAGTC,0.232 ± 0.0046
10,AATGACCG,-0.0804 ± 0.021
11,AGCCCCCA,-0.192 ± 0.049
12,ACGTGGGG,0.261 ± 0.045
13,ATTAACTA,0.237 ± 0.012
14,CGCATGCC,0.141 ± 0.064
15,GATCTCCC,0.122 ± 0.056
16,AGTCTGAC,-0.0779 ± 0.015
17,AATCCCCT,0.2795 ± 0.0021
18,CACAACAC,0.219 ± 0.035
19,GCCCCAAC,0.315 ± 0.0087
20,AATAAATT,0.271 ± 0.019
21,CACCTGCG,-0.168 ± 0.017
22,TCTGTGCA,-0.0114 ± 0.085
23,GACAACAC,-0.0706 ± 0.0054

row,Sequence,PBM 8-mer E-score
1,TAGTTGAA,0.23 ± 0.012
2,CCGATAGC,-0.195 ± 0.0074
3,AAAACAGC,0.13 ± 0.037
4,ACATGCAG,0.037 ± 0.07
5,GGCCGGCC,-0.285 ± 0.0086
6,GGTATAGA,0.0611 ± 0.0045
7,GCGCCCCA,0.0563 ± 0.082
8,AACACAAA,0.25 ± 0.03
9,TACGAAGA,0.16 ± 0.034
10,ACGTGAAA,0.238 ± 0.035
11,ACAACACC,0.257 ± 0.014
12,GTTCCGTA,-0.187 ± 0.024
13,GGCTCCGA,-0.22 ± 0.014
14,AATTGGAG,0.0796 ± 0.067
15,ATCGCGAG,0.151 ± 0.049
16,AATACAAA,0.293 ± 0.0033
17,ATGTAGTG,0.156 ± 0.049
18,TCACGTGA,0.439 ± 0.033
19,GATAGCTA,0.0488 ± 0.04
20,ATATTCCC,0.159 ± 0.065
21,ATACAAAT,0.148 ± 0.12
22,ACGTTATG,0.2695 ± 0.0015
